In PubChem BioAssay (NCI) one finds growth inhibition data, which are given here for 21 compounds.

The nature of assay [1]: NCI Yeast Anticancer Drug Screen. Data for the rad50 strain (AID 155).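 Further: 0% = growth of vehicle-only cultures of the same strain.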 The conditions noted are these: S. cerevisiae rad50 strain growth inhibition; at 50.0 µM; stronger effect = higher value. Put shortly: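 DNA repair mutant yeast, compound exposure, growth read-out; inhibition is taken relative to vehicle.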
Assay [2] can be described thus: NCI Yeast Anticancer Drug Screen. Data for the mec2-1 strain (AID 157). As to conditions: S. cerevisiae mec2-1 strain, at 50.0 µM, stronger effect = higher value. Put shortly: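 mec2-1 yeast strain, carrying an alteration in DNA damage repair or cell cycle control, was exposed to compounds; growth inhibition was measured relative to vehicle-treated controls.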
Assay [3] is described as follows: NCI Yeast Anticancer Drug Screen. Data for the sgs1 mgt1 strain (AID 161).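 Further: 0% = growth of cultures given vehicle only.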 As to conditions: S. cerevisiae sgs1 mgt1 strain, at 50.0 µM, stronger effect = higher value. An outline of the steps: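 Percent growth inhibition was derived by comparing compound-exposed mutant yeast with vehicle-exposed cultures. The strain carries alterations in DNA damage repair.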
Assay [4] can be described thus: NCI Yeast Anticancer Drug Screen. Data for the cln2 rad14 strain (AID 165).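 Further: 0% = growth equal to vehicle treated cultures.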 The conditions noted are these: S. cerevisiae cln2 rad14 strain, at 50.0 µM, stronger effect = higher value. An outline of the steps: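 Yeast carrying cln2 and rad14 alterations (cell cycle control and DNA damage repair) were exposed to compounds. Growth inhibition was measured against vehicle-treated controls.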

The nature of assay [5]: NCI Yeast Anticancer Drug Screen. Data for the bub3 strain (AID 167). As to conditions: S. cerevisiae bub3 mutant strain, at 50.0 µM, stronger effect = higher value. Put shortly:
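In this screen, a yeast mutant lacking normal mitotic checkpoint function is challenged with compound. Relative growth versus vehicle gives the inhibition value.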

A short description of assay [6]: NCI Yeast Anticancer Drug Screen. Data for the mlh1 rad18 strain (AID 175). The conditions noted are these: S. cerevisiae mlh1 rad18 strain growth inhibition; at 50.0 µM; stronger effect = higher value. Put shortly: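 Growth inhibition of the yeast strain was measured after compound exposure and expressed relative to vehicle-treated controls. The strain carries defined defects in DNA damage repair.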

Molecules are shown by their SMILES. Compounds without any hit were thinned out: in the full panel of roughly 79,000, 15% have a hit. Unmarked numbers belong to inactive results. The source made the active and inactive calls. No stated cut-off is given here; in the data, active means growth inhibition above about 70%; inactive means the rest.

`COc1ccc(Cc2cc(O)c(OC)cc2O)cc1`: the growth inhibition in assay [1] is 5.55%; in assay [2] it was 17.1%; in assay [3] it was 38.4%; in assay [4] it was -22.2%; in assay [5] it was -3.75%; in assay [6], 26.8%.
For `CC(C)OP(=O)(O)CCl`, the growth inhibition was -16.9% in assay [1]; -12.6% in assay [2]; -24.4% in assay [3]; -11.4% in assay [4]; -13.6% in assay [5]; -26.3% in assay [6].
For the compound `CC(C)C(=O)Nc1ccc([N+](=O)[O-])cc1`, the growth inhibition in assay [1] is 26.1%; in assay [2] it was 4.2%; in assay [3], 10.8%; in assay [4] it was 9.4%; in assay [5], -36%; in assay [6] it was -17.3%.
On to `CCCCCCC#CC(=O)O`, for which the growth inhibition in assay [1] is 7.8%; in assay [2] it was -3.6%; in assay [3], 0.5%; in assay [4], 16.1%; in assay [5] it was -4.3%; in assay [6], 30.4%.
As to `O=C(O)CN(CCCCN(CC(=O)O)CC(=O)O)CC(=O)O`, the growth inhibition in assay [1] was -6.8%; in assay [2] it was -15.8%; in assay [3], 9.3%; in assay [4] it was -66.5%; in assay [5] it was 16.4%; in assay [6] it was -21.2%.
For `CCCCCCOc1ccc(OCCCC[N+]2(CC)CCCCC2)cc1`, the growth inhibition in assay [1] was 75.5% (active); in assay [2] it was 87.8% (active); in assay [3] it was 73.7% (active); in assay [4] it was 46.5%; in assay [5] it was 90.8% (active); in assay [6] it was 90.8% (active).
Regarding `NCc1ccc(S(=O)(=O)Nc2cc(Br)cc(Br)c2)cc1`, the growth inhibition was 16.4% in assay [1]; 14.8% in assay [2]; 30.2% in assay [3]; 35.1% in assay [4]; 12% in assay [5]; 30.4% in assay [6].
In the case of `O=C(Nc1ccc(Cl)cc1)Nc1nnc2nc(C3(c4nc5nnc(NC(=O)Nc6ccc(Cl)cc6)n5[nH]c4=O)CCCC3=O)c(=O)[nH]n12`, the growth inhibition in assay [1] was -23.3%; in assay [2], -19.5%; in assay [3] it was -11.7%; in assay [4], -32.2%; in assay [5], 10.9%; in assay [6] it was -2.75%.
As to `O=C1C=C(CCC2=CC(=O)c3ccccc3C2=O)C(=O)c2ccccc21`, the growth inhibition in assay [1] is 4.65%; in assay [2] it was -23.5%; in assay [3], -26.9%; in assay [4], -10.9%; in assay [5] it was -26.5%; in assay [6], -28.6%.
Turning to `O=C1c2ccccc2C(=O)N1c1ccccc1Cl`, the growth inhibition in assay [1] is 4.45%; in assay [2], -11%; in assay [3], 27.8%; in assay [4], -111%; in assay [5], 39%; in assay [6], 19.7%.
For `CSCCCC(N)=O`, the growth inhibition in assay [1] is 1.85%; in assay [2], -11.3%; in assay [3] it was -1.5%; in assay [4], 0.7%; in assay [5], -10.2%; in assay [6] it was 3.9%.
As for `O=C1C(O)=C(c2ccccc2)C(=O)N1Cc1ccccc1`, the growth inhibition in assay [1] was 7.25%; in assay [2] it was -4.7%; in assay [3], 4.55%; in assay [4], -39%; in assay [5], 3.4%; in assay [6], -6.6%.
Regarding `CSCCC(NC(=O)c1cnc2ccccc2n1)C(=O)O` (stereo unspecified), the growth inhibition in assay [1] is -4.55%; in assay [2] it was 2.6%; in assay [3] it was 11.2%; in assay [4] it was 5.55%; in assay [5], 14.7%; in assay [6] it was -17.1%.
Regarding `CC1CCC(C(C)(C)O)CC1O` (stereo unspecified), the growth inhibition was -12.9% in assay [1]; 2.05% in assay [2]; 0.9% in assay [3]; -9.05% in assay [4]; -16.8% in assay [5]; -7.55% in assay [6].
Turning to `CC1(C)C2CCC1(C)C(S)C2` (stereo unspecified), the growth inhibition in assay [1] was 7.5%; in assay [2], -1%; in assay [3], -2.75%; in assay [4], -57.1%; in assay [5], -2%; in assay [6] it was 11.9%.
Regarding `O=C1C=C(N2CCCC2)c2ccccc21`, the growth inhibition is 15.4% in assay [1]; -9.25% in assay [2]; 3.85% in assay [3]; -18.9% in assay [4]; -27.6% in assay [5]; 12.8% in assay [6].
Regarding `O=c1cc2n(c(=O)n1-c1ccccc1)CCCC2`, the growth inhibition in assay [1] was 6.1%; in assay [2], 6.6%; in assay [3] it was 11.7%; in assay [4], 12.2%; in assay [5] it was -9.25%; in assay [6], -6.8%.
`COc1ccc(-c2c(C#N)c(-c3ccccc3)n(NS(=O)(=O)c3ccccc3)c(=O)c2C#N)cc1`: the growth inhibition in assay [1] was -0.05%; in assay [2], 40.7%; in assay [3] it was 30.4%; in assay [4], 8.45%; in assay [5], 32.6%; in assay [6], 42.1%.
On to `Cc1c(C)c(Cl)c(C)c(C(Cl)(Cl)Cl)c1C`, for which the growth inhibition in assay [1] was 0.85%; in assay [2] it was -1.3%; in assay [3], 2.05%; in assay [4], 12.2%; in assay [5], -0.65%; in assay [6], -6.25%.
As to `Brc1ccc(/C(=N/Nc2ccccc2)Oc2ccccc2)cc1`, the growth inhibition in assay [1] is 17.6%; in assay [2], 1.8%; in assay [3], 16.1%; in assay [4], 25.3%; in assay [5] it was 14.8%; in assay [6] it was 19.6%.
`CCOC(=O)C(C)(C)Oc1ccc2c(-c3ccccc3)cc(=O)oc2c1`: the growth inhibition is -9.15% in assay [1]; -8.4% in assay [2]; 0.15% in assay [3]; -13.1% in assay [4]; -19.8% in assay [5]; -25.6% in assay [6].
